In PubChem BioAssay AID504621 (Broad Institute, 2011):
Screen size: about 310,000 compounds; about 970 (0.31%) were called active. This is one part of a sample in which actives are shown more often than they occur. Values without a mark were called inactive.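 How the source made its calls: active means every replicate shows inhibition above about 80%, whatever the replicate mean (limit read from the data); inconclusive means mean inhibition reaches the set limit but some replicate falls short; inactive means the rest.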

test: growth inhibition of PfHsp90-expressing yeast, primary screen, antimalarial PfHsp90 inhibitor project, S. cerevisiae, BacTiter-Glo luminescence, single point, set 2 (AID 504621); settings: BacTiter-Glo ATP, 48 h, at 9.4 µM, hits give high values, yeast lacking PDR1 and PDR3 efflux regulators;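 further: yeast relying on Plasmodium falciparum Hsp90 in place of its own; 0% = DMSO neutral controls and 100% = 20 µM radicicol positive controls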

Row | SMILES | inhibition
1 | COc1ccc2sc(-c3ccc(N(C)C)cc3)c(C#CCO)c2c1 | 15%
2 | O=C(NC1=CC(=O)c2ccccc2C1=O)c1ccccc1 | 54.3%
3 | CCOC(=O)c1ccc(N2C(=O)CC(N3CC(C)OC(C)C3)C2=O)cc1 (stereo not given) | 11.2%
4 | CCOC(=O)[C@H]1[C@H]2COc3ccc(Br)cc3[C@@H]2N2C(=O)CN(C)C(=O)[C@@]12C | 3.33%
5 | COc1ccc(C(CNC(=O)c2cccc(S(=O)(=O)Nc3ccc(Br)cc3)c2)N(C)C)cc1 (stereo not given) | 3.14%
6 | CC1(C)C(=O)CCC2(C)C1=CCC1C2C(=O)CC2(C)C1CCC2(O)C(=O)CO (stereo not given) | 20.2%
7 | Oc1ccc2ccccc2c1N=Nc1nccs1 | 131% (active)
8 | O=[N+]([O-])c1ccc(N=NNc2ccc([N+](=O)[O-])cc2)cc1 | -30.4%
9 | COC1C(CO)OC(n2cnc3c(=S)nc(N)[nH]c32)C1O (stereo not given) | 24.5%
10 | CCOC(=O)c1ccc(N2C(=O)CC(N3CCN(C(=O)c4ccccc4)CC3)C2=O)cc1 (stereo not given) | 18.7%
11 | O=C(CC(n1cncn1)C(Cl)(Cl)Cl)c1ccc([N+](=O)[O-])cc1 (stereo not given) | 123% (active)
12 | FC(F)(F)c1cnc(Oc2ccccc2-c2nnc(-c3ccc(Cl)cc3)o2)c(Cl)c1 | -8.43%
13 | CCCCNC(=O)C(C)N(CCN(C)C)C(=O)CCCCCN1C(=O)NC(c2ccc(Cl)cc2)C(C(=O)OCc2ccccc2)=C1C (stereo not given) | -0.725%
14 | Cc1nn(-c2ncccn2)c2c1C(=O)CC(C)(C)C2Br (stereo not given) | -6.87%
15 | COc1ccc2sc(-c3ccc(N(C)C)cc3)c(-c3ccc4cc[nH]c4c3)c2c1 | -6.56%
16 | O=C(CSc1ccc(-c2ccc(-n3cccn3)cc2)nn1)Nc1ccc([N+](=O)[O-])cc1 | 2.41%
17 | Cc1cccnc1NC(=O)c1cccc(S(=O)(=O)N2CCN(c3ccc(F)cc3)CC2)c1 | -4.19%
18 | Cc1cc(OCCCC(=O)Nc2cc(S(=O)(=O)N3CCOCC3)ccc2N2CCOCC2)ccc1Cl | -7.69%
19 | Cc1cc(-c2n[nH]c(=S)n2/N=C/C(Br)=C/c2ccccc2)n[nH]1 | 109% (active)
20 | C=CCNC(=S)N1CCN(CCN=Cc2c(C)[nH]n(-c3ccc([N+](=O)[O-])cc3)c2=O)CC1 | -11.1%
21 | Cc1ccc2nc(-c3ccncc3)cc(C(=O)Nc3ccncc3)c2c1 | -8.61%
22 | CCCCCCCCNS(=O)(=O)CCNC1CCCCC1 | 21.1%
23 | COc1ccc(Nc2ccc3ccccc3c2)cc1 | -39%

Row | SMILES | inhibition
24 | c1ccc(C(=NNc2nc3ccccc3s2)c2ccccn2)cc1 | 108% (active)
25 | Cc1cc(N=Nc2ccc3ccccc3c2)ccc1O | 107% (active)
26 | COc1cc(/C=N/O)cc(Br)c1OS(=O)(=O)c1ccc(C)cc1 | -10.1%
27 | O=C(NN=Cc1ccc([N+](=O)[O-])cc1)C1CC1 | -9.96%
28 | O=C(/C=C/c1ccc(Cl)c([N+](=O)[O-])c1)c1ccc(O)cc1 | 12.9%
29 | CN(CCc1ccccc1)C(=O)c1cccc(NC(=O)Cc2cccc(NC(=O)C3CCCN(C(=O)C4CCC4)C3)c2)c1 (stereo not given) | 10.6%
30 | CCCCCCCCCCOC(=O)Cn1c(COc2ccc(C)cc2)[n+](C)c2ccccc21 | 110% (active)
31 | OCc1ccc(OCCCOc2cccc3cccnc23)cc1 | 24.6%
32 | COC[C@@H]1NS(=O)(=O)c2ccc(Br)cc2O[C@H]1c1ccccc1 | -9.7%
33 | O=S(=O)(Nc1ccc2ccccc2c1)N1CCCCC1 | 2.41%
34 | O=C(Cc1ccc(Cl)c(Cl)c1)Nc1ccc(SC(F)F)cc1 | 12.6%
35 | CCOc1ccc(C(C)C)cc1S(=O)(=O)n1nc(C)cc1C | 11.4%
36 | O=C(Nc1nnc(CCOCCOCCc2nnc(NC(=O)c3ccco3)s2)s1)c1ccco1 | 4.41%
37 | COc1cccc(/C=N/Nc2ncc(C(F)(F)F)cc2Cl)c1O | 91.5% (active)
38 | Oc1ccc(N=Nc2nccs2)c(O)c1 | 4.56%
39 | O=C(Nn1cnnc1)c1ccc([N+](=O)[O-])cc1 | 10.8%
40 | c1ccc(NCc2cccc3ccccc23)nc1 | 3.43%
41 | COc1ccc(C(=O)Nc2cccc(/C=C(/CCC(=O)O)c3nc4ccccc4s3)c2)cc1 | -6.48%
42 | CC(C=Cc1ccccc1)=NNS(=O)(=O)c1ccc([N+](=O)[O-])cc1 | -1.29%
43 | C/C(=N\NC(=O)Cc1ccc(Cl)cc1)c1ccccn1 | -4.85%
44 | O=c1nc2s/c(=C\c3ccco3)c(=O)n2nc1Cc1ccccc1 | 109% (active)
45 | O=C(Cc1ccc(S(=O)(=O)N2CCOCC2)s1)Nc1ccc(Br)c(C(F)(F)F)c1 | 0.787%
46 | Cc1ccc2c(O)c(Cc3ccccc3)c(=O)[nH]c2n1 | -3.48%

Row | SMILES | inhibition
47 | Cc1[nH]n(-c2ccc([N+](=O)[O-])cc2)c(=O)c1C=NCCN1CCN(C(=O)c2ccccc2F)CC1 | 86.9% (active)
48 | C[C@@H]1C[C@@H]2O[C@H]2/C=C\C=C\C(=O)Cc2c(Cl)c(O)cc(O)c2C(=O)O1 | 95% (active)
49 | N#CC1=C(N)Oc2cc(N)ccc2C1c1ccccc1 (stereo not given) | -6.35%
50 | O=S(=O)(Cc1ccc(Cl)cc1Cl)c1ccc(Cl)cc1 | -35.8%
51 | O=C(Nc1ccc2ccccc2c1[N+](=O)[O-])c1ccccc1 | -14.2%
52 | CCOc1ccc(NC(=O)c2nc(SCC)ncc2Cl)cc1 | 15.7%
53 | CC(C)(C)c1cc(C(=O)N/N=C/c2ccc([N+](=O)[O-])s2)n[nH]1 | -5.37%
54 | CCNC(=O)N1CCCC(C(=O)c2ccc(-c3ccccc3)cc2)C1 (stereo not given) | -1.67%
55 | COc1ccc(CNCCCn2cnc3c(OCc4ccccc4)ncnc32)cc1 | 21.9%
56 | OCCN1CCN(CCO)C1=S | 15.3%
57 | CN(O)C(=S)c1ccccc1 | 104% (active)
58 | O=C1/C(=C\c2ccc([N+](=O)[O-])cc2)CS(=O)(=O)C/C1=C/c1ccc([N+](=O)[O-])cc1 | 104% (active)
59 | COc1ccc(CC(=O)NC(C)c2ccc(Cl)c(Cl)c2)cc1S(=O)(=O)N1CCOCC1 (stereo not given) | 15.2%
60 | CCCCN1CC(COc2ccccc2)Oc2cccc(F)c2S1(=O)=O (stereo not given) | -1.66%
61 | O=[N+]([O-])c1ccc(NS(=O)(=O)c2ccccc2)c(Cl)c1 | -12%
62 | CN(C)C(=S)N=c1ssc(=S)n1Cc1ccco1 | -41.1%
63 | CSCCC(NC(=O)COc1ccccc1)C(=O)N1CCN(c2cccc(C(F)(F)F)c2)CC1 (stereo not given) | 46.4%
64 | Cc1ccccc1NCC(=O)N/N=C\c1ccc([N+](=O)[O-])s1 | -6.37%
65 | O=C(Cc1ccccc1)n1nc(-c2ccccc2)nc1NCc1ccco1 | -9.78%
66 | COc1ccc(/C=C/C(=O)c2ccc(OC)cc2O)cc1 | 3.31%
67 | NC(=O)C1CCN(C(=O)c2cc(S(=O)(=O)N3CCN(c4ccccc4)CC3)ccc2Cl)CC1 | -2.95%
68 | Cc1ccc(-c2csc(C(C#N)=C(O)CN3CCN(C(=O)c4ccco4)CC3)n2)cc1 | 4.72%
69 | O=C1C(Cl)=C(Oc2ccccc2)C(=O)c2ccccc21 | 104% (active)

Row | SMILES | inhibition
70 | Cc1cccc(C)c1NC(=O)C(Cl)C(=O)c1ccccc1 (stereo not given) | 106% (active)
71 | Cc1[nH]n(-c2ccccc2)c(=O)c1N=Nc1ccccc1C(=O)N1CCCCC1 | 9.24%
72 | CC(=NNC(=S)N1CCCCCC1)c1ccccn1 | 91.4% (active)
73 | Cc1cccc(CS(=O)(=O)c2ncc(Cl)c(C(=O)Nc3ccc(F)cc3)n2)c1 | 105% (active)
74 | COc1ccc(/C=C2/CCCc3ccccc3C2=O)cc1 | 17.4%
75 | CC[C@]12c3[nH]c4ccc(OC)cc4c3CCN1C(=O)C(CC(=O)NCc1ccco1)C[C@@H]2C(=O)N1CCN(C(=O)C2CC2)CC1 (stereo not given in full) | 0.556%
76 | O=C(NN=Cc1ccccc1O)NN=Cc1ccccc1O | 15.3%
77 | Cc1cccc(-c2oc3ccc(-c4ccc5c(c4)OCO5)cc3c2C#Cc2cncn2C)c1 | -2.66%
78 | CC(C)c1ccc(C=NNc2ccc([N+](=O)[O-])cn2)cc1 | -14.5%
79 | CC1(C)N=C(N)NC(Nc2ccc(Cl)cc2)=N1 | 7.88%
80 | COc1ccc(C(C[N+](=O)[O-])n2nc(C)cc2C)cc1 (stereo not given) | 104% (active)
81 | S=c1[nH]nc(-c2cc(-c3ccccc3)n[nH]2)n1/N=C/c1c2ccccc2cc2ccccc12 | -28.2%
82 | Cc1cc([N+](=O)[O-])ccc1NS(=O)(=O)c1ccccc1 | -35.7%
83 | O=C(NNC(=O)c1ccccc1O)c1ccccc1O | -9.27%
84 | CC(=O)Oc1ccc2c(c1)C(=O)c1ccccc1C2=O | 6.15%
85 | O=C(CC1SCCNC1=O)Nc1ccc(Cl)c(Cl)c1 (stereo not given) | 15%
86 | CCOc1ccc(S(=O)(=O)N2CCN(C(=O)c3oc4ccccc4c3C)CC2)cc1 | -16.3%
87 | Cc1ccc(/C=N/NC(=O)c2cc3ccccc3cc2O)o1 | -3.13%
88 | CN(/N=C/c1ccccc1)C(=S)c1ccccc1 | -15.5%
89 | COc1ccc(C(=O)/C=C/c2ccc(OC3CSC3)cc2)cc1 | 12.6%
90 | CN(CCc1ccccc1)C(=O)c1cccc(NC(=O)Cc2cccc(NC(=O)C3CCCN(C(=O)CCc4ccccc4)C3)c2)c1 (stereo not given) | -1.39%
